Experimental data published in the supplement of paper PMC4466140.

Each binder was assayed against AgAbp1 (assay: SPOT peptide array binding signal intensity (averaged, normalized) (arbitrary units (background-subtracted, floor 0; scale differs between SH3 domains)); higher = stronger binding of the SH3 domain to the peptide).
Outline: (§1)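 Four yeast species supplied the SH3 domains, which were expressed as GST fusions in E. coli BL21(DE3) and purified on glutathione Sepharose. Incubation with cellulose membranes carrying synthetic 15-mer peptides, cysteines exchanged for serines, ran overnight at 4°C at 10 μg/ml in TBS-based blocking buffer. Binding signal is reported as normalized, background-subtracted spot intensity averaged over replicates, in arbitrary units not shared between domains.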

Binder | SPOT peptide array binding signal intensity
GSKSGPPPRPKKPST | 94
NMLKKKPLKKPLKRF | 2990

These binders were tested against AgBbc1 in the same assay as above.
Outline: as §1

Binder | SPOT peptide array binding signal intensity
GSKSGPPPRPKKPST | 780
NMLKKKPLKKPLKRF | 12.5

The binders below were run against AgBem1-D1 in the same assay as above.
Outline: as §1

Binder | SPOT peptide array binding signal intensity
GSKSGPPPRPKKPST | 66.5
NMLKKKPLKKPLKRF | 382

Each binder was assayed against AgBzz1-D1 in the same assay as above.
Outline: as §1

Binder | SPOT peptide array binding signal intensity
GSKSGPPPRPKKPST | 524
NMLKKKPLKKPLKRF | 48

Each binder was assayed against AgBzz1-D2 in the same assay as above.
Outline: as §1

Binder | SPOT peptide array binding signal intensity
GSKSGPPPRPKKPST | 102
NMLKKKPLKKPLKRF | 48

Each binder was assayed against AgCyk3 in the same assay as above.
Outline: as §1

Binder | SPOT peptide array binding signal intensity
GSKSGPPPRPKKPST | ≤ 0
NMLKKKPLKKPLKRF | 1

What follows are binders tested against AgFus1 in the same assay as above.
Outline: as §1

Binder | SPOT peptide array binding signal intensity
GSKSGPPPRPKKPST | 23
NMLKKKPLKKPLKRF | 450

Each binder was assayed against AgHof1 in the same assay as above.
Outline: as §1

Binder | SPOT peptide array binding signal intensity
GSKSGPPPRPKKPST | 39.2
NMLKKKPLKKPLKRF | 75

These binders were tested against AgHse1 in the same assay as above.
Outline: as §1

Binder | SPOT peptide array binding signal intensity
GSKSGPPPRPKKPST | ≤ 0
NMLKKKPLKKPLKRF | 924

These binders were tested against AgLsb1 in the same assay as above.
Outline: as §1

Binder | SPOT peptide array binding signal intensity
GSKSGPPPRPKKPST | ≤ 0
NMLKKKPLKKPLKRF | 1

What follows are binders tested against AgLsb4 in the same assay as above.
Outline: as §1

Binder | SPOT peptide array binding signal intensity
GSKSGPPPRPKKPST | ≤ 0
NMLKKKPLKKPLKRF | 84

The binders below were run against AgMyo5 in the same assay as above.
Outline: as §1

Binder | SPOT peptide array binding signal intensity
GSKSGPPPRPKKPST | 0.25
NMLKKKPLKKPLKRF | ≤ 0

What follows are binders tested against AgNbp2 in the same assay as above.
Outline: as §1

Binder | SPOT peptide array binding signal intensity
GSKSGPPPRPKKPST | 37
NMLKKKPLKKPLKRF | 275

What follows are binders tested against AgRvs167 in the same assay as above.
Outline: as §1

Binder | SPOT peptide array binding signal intensity
GSKSGPPPRPKKPST | ≤ 0
NMLKKKPLKKPLKRF | 6.17

The binders below were run against AgSho1 in the same assay as above.
Outline: as §1

Binder | SPOT peptide array binding signal intensity
GSKSGPPPRPKKPST | 20
NMLKKKPLKKPLKRF | 363

Each binder was assayed against AgSla1-D1-D2 in the same assay as above.
Outline: as §1

Binder | SPOT peptide array binding signal intensity
GSKSGPPPRPKKPST | 9
NMLKKKPLKKPLKRF | 415

These binders were tested against AgSla1-D3 in the same assay as above.
Outline: as §1

Binder | SPOT peptide array binding signal intensity
GSKSGPPPRPKKPST | 7.5
NMLKKKPLKKPLKRF | 10

These binders were tested against CaAbp1-D1 in the same assay as above.
Outline: as §1

Binder | SPOT peptide array binding signal intensity
GSKSGPPPRPKKPST | 328
NMLKKKPLKKPLKRF | 2870

The binders below were run against CaAbp1-D2 in the same assay as above.
Outline: as §1

Binder | SPOT peptide array binding signal intensity
GSKSGPPPRPKKPST | 189
NMLKKKPLKKPLKRF | 4760

The binders below were run against CaBbc1 in the same assay as above.
Outline: as §1

Binder | SPOT peptide array binding signal intensity
GSKSGPPPRPKKPST | 825
NMLKKKPLKKPLKRF | 98.5

The binders below were run against CaBem1-D1 in the same assay as above.
Outline: as §1

Binder | SPOT peptide array binding signal intensity
GSKSGPPPRPKKPST | 13
NMLKKKPLKKPLKRF | 268

The binders below were run against CaBzz1-D1 in the same assay as above.
Outline: as §1

Binder | SPOT peptide array binding signal intensity
GSKSGPPPRPKKPST | 1530
NMLKKKPLKKPLKRF | 208

What follows are binders tested against CaBzz1-D2 in the same assay as above.
Outline: as §1

Binder | SPOT peptide array binding signal intensity
GSKSGPPPRPKKPST | 388
NMLKKKPLKKPLKRF | 225

The binders below were run against CaCyk3 in the same assay as above.
Outline: as §1

Binder | SPOT peptide array binding signal intensity
GSKSGPPPRPKKPST | 36.5
NMLKKKPLKKPLKRF | 18

These binders were tested against CaFus1 in the same assay as above.
Outline: as §1

Binder | SPOT peptide array binding signal intensity
GSKSGPPPRPKKPST | 42
NMLKKKPLKKPLKRF | 2320

What follows are binders tested against CaHof1 in the same assay as above.
Outline: as §1

Binder | SPOT peptide array binding signal intensity
GSKSGPPPRPKKPST | 1.5
NMLKKKPLKKPLKRF | ≤ 0

What follows are binders tested against CaHse1 in the same assay as above.
Outline: as §1

Binder | SPOT peptide array binding signal intensity
GSKSGPPPRPKKPST | 0.5
NMLKKKPLKKPLKRF | 226

What follows are binders tested against CaLsb1 in the same assay as above.
Outline: as §1

Binder | SPOT peptide array binding signal intensity
GSKSGPPPRPKKPST | 0.5
NMLKKKPLKKPLKRF | 4.5

The binders below were run against CaLsb4 in the same assay as above.
Outline: as §1

Binder | SPOT peptide array binding signal intensity
GSKSGPPPRPKKPST | ≤ 0
NMLKKKPLKKPLKRF | 506

What follows are binders tested against CaMyo5 in the same assay as above.
Outline: as §1

Binder | SPOT peptide array binding signal intensity
GSKSGPPPRPKKPST | 0.5
NMLKKKPLKKPLKRF | 27.5

These binders were tested against CaNbp2 in the same assay as above.
Outline: as §1

Binder | SPOT peptide array binding signal intensity
GSKSGPPPRPKKPST | 27

What follows are binders tested against CaRvs167 in the same assay as above.
Outline: as §1

Binder | SPOT peptide array binding signal intensity
GSKSGPPPRPKKPST | ≤ 0

What follows are binders tested against CaRvs167-3 in the same assay as above.
Outline: as §1

Binder | SPOT peptide array binding signal intensity
GSKSGPPPRPKKPST | 3.5

These binders were tested against CaSho1 in the same assay as above.
Outline: as §1

Binder | SPOT peptide array binding signal intensity
GSKSGPPPRPKKPST | 29.5

Each binder was assayed against CaSla1-D1-D2 in the same assay as above.
Outline: as §1

Binder | SPOT peptide array binding signal intensity
GSKSGPPPRPKKPST | 130

These binders were tested against CaSla1-D3 in the same assay as above.
Outline: as §1

Binder | SPOT peptide array binding signal intensity
GSKSGPPPRPKKPST | 230

The binders below were run against ScAbp1 in the same assay as above.
Outline: as §1

Binder | SPOT peptide array binding signal intensity
GSKSGPPPRPKKPST | 234

What follows are binders tested against ScBbc1 in the same assay as above.
Outline: as §1

Binder | SPOT peptide array binding signal intensity
GSKSGPPPRPKKPST | 97.8

These binders were tested against ScBem1-D1 in the same assay as above.
Outline: as §1

Binder | SPOT peptide array binding signal intensity
GSKSGPPPRPKKPST | 15

Each binder was assayed against ScBzz1-D1 in the same assay as above.
Outline: as §1

Binder | SPOT peptide array binding signal intensity
GSKSGPPPRPKKPST | 48.5

The binders below were run against ScBzz1-D2 in the same assay as above.
Outline: as §1

Binder | SPOT peptide array binding signal intensity
GSKSGPPPRPKKPST | 72

The binders below were run against ScCyk3 in the same assay as above.
Outline: as §1

Binder | SPOT peptide array binding signal intensity
GSKSGPPPRPKKPST | 1

The binders below were run against ScFus1 in the same assay as above.
Outline: as §1

Binder | SPOT peptide array binding signal intensity
GSKSGPPPRPKKPST | 6.5

The binders below were run against ScHof1 in the same assay as above.
Outline: as §1

Binder | SPOT peptide array binding signal intensity
GSKSGPPPRPKKPST | 1.75

What follows are binders tested against ScHse1 in the same assay as above.
Outline: as §1

Binder | SPOT peptide array binding signal intensity
GSKSGPPPRPKKPST | 13

Each binder was assayed against ScLsb1 in the same assay as above.
Outline: as §1

Binder | SPOT peptide array binding signal intensity
GSKSGPPPRPKKPST | 2.5

The binders below were run against ScLsb2 in the same assay as above.
Outline: as §1

Binder | SPOT peptide array binding signal intensity
GSKSGPPPRPKKPST | 0.5

Each binder was assayed against ScLsb3 in the same assay as above.
Outline: as §1

Binder | SPOT peptide array binding signal intensity
GSKSGPPPRPKKPST | 1400

Each binder was assayed against ScLsb4 in the same assay as above.
Outline: as §1

Binder | SPOT peptide array binding signal intensity
GSKSGPPPRPKKPST | 5

Each binder was assayed against ScMyo3 in the same assay as above.
Outline: as §1

Binder | SPOT peptide array binding signal intensity
GSKSGPPPRPKKPST | 5.25

The binders below were run against ScMyo5 in the same assay as above.
Outline: as §1

Binder | SPOT peptide array binding signal intensity
GSKSGPPPRPKKPST | ≤ 0

What follows are binders tested against ScNbp2 in the same assay as above.
Outline: as §1

Binder | SPOT peptide array binding signal intensity
GSKSGPPPRPKKPST | 51

The binders below were run against ScPex13 in the same assay as above.
Outline: as §1

Binder | SPOT peptide array binding signal intensity
GSKSGPPPRPKKPST | 133

Each binder was assayed against ScRvs167 in the same assay as above.
Outline: as §1

Binder | SPOT peptide array binding signal intensity
GSKSGPPPRPKKPST | 3.33

These binders were tested against ScSho1 in the same assay as above.
Outline: as §1

Binder | SPOT peptide array binding signal intensity
GSKSGPPPRPKKPST | 41

What follows are binders tested against ScSla1-D1-D2 in the same assay as above.
Outline: as §1

Binder | SPOT peptide array binding signal intensity
GSKSGPPPRPKKPST | 57.5

What follows are binders tested against ScSla1-D3 in the same assay as above.
Outline: as §1

Binder | SPOT peptide array binding signal intensity
GSKSGPPPRPKKPST | 28

These binders were tested against SpAbp1-D1 in the same assay as above.
Outline: as §1

Binder | SPOT peptide array binding signal intensity
GSKSGPPPRPKKPST | 85

The binders below were run against SpBbc1 in the same assay as above.
Outline: as §1

Binder | SPOT peptide array binding signal intensity
GSKSGPPPRPKKPST | 5.5

These binders were tested against SpBzz1-D1 in the same assay as above.
Outline: as §1

Binder | SPOT peptide array binding signal intensity
GSKSGPPPRPKKPST | 320

What follows are binders tested against SpBzz1-D2 in the same assay as above.
Outline: as §1

Binder | SPOT peptide array binding signal intensity
GSKSGPPPRPKKPST | 2

The binders below were run against SpCyk3 in the same assay as above.
Outline: as §1

Binder | SPOT peptide array binding signal intensity
GSKSGPPPRPKKPST | ≤ 0

The binders below were run against SpHof1 in the same assay as above.
Outline: as §1

Binder | SPOT peptide array binding signal intensity
GSKSGPPPRPKKPST | 1.5

Each binder was assayed against SpHof1-2 in the same assay as above.
Outline: as §1

Binder | SPOT peptide array binding signal intensity
GSKSGPPPRPKKPST | 10.5

What follows are binders tested against SpHof1-3 in the same assay as above.
Outline: as §1

Binder | SPOT peptide array binding signal intensity
GSKSGPPPRPKKPST | 25

The binders below were run against SpHse1 in the same assay as above.
Outline: as §1

Binder | SPOT peptide array binding signal intensity
GSKSGPPPRPKKPST | 16.2

These binders were tested against SpLsb1 in the same assay as above.
Outline: as §1

Binder | SPOT peptide array binding signal intensity
GSKSGPPPRPKKPST | 12.5

The binders below were run against SpLsb4 in the same assay as above.
Outline: as §1

Binder | SPOT peptide array binding signal intensity
GSKSGPPPRPKKPST | 332

Each binder was assayed against SpMyo1 in the same assay as above.
Outline: as §1

Binder | SPOT peptide array binding signal intensity
GSKSGPPPRPKKPST | 8

What follows are binders tested against SpNbp2 in the same assay as above.
Outline: as §1

Binder | SPOT peptide array binding signal intensity
GSKSGPPPRPKKPST | 5

These binders were tested against SpPex13 in the same assay as above.
Outline: as §1

Binder | SPOT peptide array binding signal intensity
GSKSGPPPRPKKPST | 7

What follows are binders tested against SpRvs167 in the same assay as above.
Outline: as §1

Binder | SPOT peptide array binding signal intensity
GSKSGPPPRPKKPST | ≤ 0

The binders below were run against SpSla1-D1-D2 in the same assay as above.
Outline: as §1

Binder | SPOT peptide array binding signal intensity
GSKSGPPPRPKKPST | 5

These binders were tested against SpSla1-D3 in the same assay as above.
Outline: as §1

Binder | SPOT peptide array binding signal intensity
GSKSGPPPRPKKPST | 1
